# Values joined by “and” are separate entries in the source; they are usually repeats but may differ in a detail not shown here. Equal values may be shown once. Inconclusive results are not listed. Entries that show only a call come without a potency. Active and inactive are the calls of the source. The call rests on the fitted dose curve; in most records, active means well fitted curve in the direction sought with a large enough effect; inconclusive means small, poorly fitted or top-dose-only effect, or another doubt; inactive means no such curve, though single readings can be large; an effect the other way counts as inactive or inconclusive.
# Legend:
# [1] = qHTS of pediatric cancer cell lines to identify multiple opportunities for drug repurposing: Confirmatory screen for SK-N-SH cells (AID 1347129);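 further: cells exposed to compound for 48 h before viability read; nearly all actives have a fitted effect of over 60% in size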; further: potency means the concentration at half of the fitted maximal effect
# Procedure, shortened: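 Cells (500-1,000/well) rested 5 h, then received compounds for 48 h; metabolically active cells were measured by CellTiter-Glo luminescence. Final concentrations spanned up to 46 µM (MIPE, 11-point) or 0.59 nM-46 µM (NPC, 8-point) in primary screens, 11-point in follow-ups.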
# [2] = test system: Zika virus NS2B-NS3 protease; assay: Primary screen GU AMC qHTS for Zika virus inhibitors (AID 1347154); further: nearly all actives have a fitted effect of over 70% in size; further: potency means the concentration at half of the fitted maximal effect
# Procedure, shortened: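 Fluorogenic AMC-substrate cleavage by noncovalent NS2B-NS3 protease complex (25 nM, pH 8.0 Tris buffer with Tween 20) followed for 15 minutes at room temperature (~20% conversion). Percent inhibition from ex340/em450 signal change, fitted by 4-parameter Hill equation.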
# [3] = molecular target: N-terminal Xaa-Pro-Lys N-methyltransferase 1 (Homo sapiens) (UniProt Q9BV86); assay: qHTS Assay for Inhibitors of N-terminal methyltransferase 1 (NTMT1): LOPAC validation of the NTMT1 SAHH-coupled ThioGlo3 Assay (AID 1347143);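 further: SAH from peptide methylation measured as thiol fluorescence via SAHH coupling and ThioGlo3; nearly all actives have a fitted effect of over 70% in size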; further: potency means the concentration at half of the fitted maximal effect
# Procedure, shortened: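 NTMT1 125nM + cpds (various conc.), 1 min RT; add SAM 100uM/SAHH 10uM/ThioGlo3 15uM (addition mix). SAHH-coupled thiol detection, Ex340/Em450, t0 and 30 min RT; signal normalized to background. LOPAC 1280-cpd pilot.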
# [4] = test system: Zika virus NS2B-NS3 protease (unlinked complex); assay: Primary screen GU Rhodamine qHTS for Zika virus inhibitors: Unlinked NS2B-NS3 protease assay (AID 1347159); further: nearly all actives have a fitted effect of over 60% in size
# Procedure, shortened: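 Buffer 10 mM Tris-HCl pH 8.0, 0.01% Tween 20. Unlinked protease 25 nM; compound preincubation 15 min, RT, protected from light. Substrate Rhod110, 1.5 microM; ~15% conversion in 15 min.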
# [5] = test system: Zika virus NS2B-NS3 protease (linked construct); assay: Primary screen NINDS Rhodamine qHTS for Zika virus inhibitors (AID 1347160); conditions: outcome: dose series up to 57.1 µM; further: nearly all actives have a fitted effect of over 55% in size
# Procedure, shortened: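 Aprotinin served as in-plate control. Conditions: 25 nM linked NS2B-NS3, pH 8.0 Tris buffer, titrated compounds, 15 min preincubation and 15 min reaction with 1.5 microM Rhod110 substrate at room temperature.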
# Furin (Homo sapiens) = Furin (Homo sapiens) (UniProt P09958); assay: Furin counterscreen qHTS for Zika virus inhibitors (AID 1347149); further: nearly all actives have a fitted effect of over 70% in size; further: potency means the concentration at half of the fitted maximal effect
# Procedure, shortened: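 Counterscreen measures cleavage of 2 microM BOC-RVRR-AMC, below its ~15 microM Km, by 5 nM full-length human furin at pH 7.0 after a 15-min compound preincubation. Inhibition derives from the 15-min fluorescence increase at 37C.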
# [6] = test system: Zika virus NS2B-NS3 protease (linked construct); assay: Confirmatory screen NINDS AMC qHTS for Zika virus inhibitors (AID 1347152); further: potency means the concentration at half of the fitted maximal effect; nearly all actives have a fitted effect of over 70% in size
# Procedure, shortened: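 IC50s from 4-parameter Hill fits of percent inhibition, based on AMC fluorescence gain (340/450 nm) over 15 min with 10 microM Bz-Nle-KRR-AMC. Enzyme: 1 nM linked NS2B-NS3 in Tris-HCl pH 8.0; 15-min compound preincubation.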
# [7] = test system: Zika virus NS2B-NS3 protease (unlinked complex); assay: Confirmatory screen GU AMC qHTS for Zika virus inhibitors (AID 1347153); further: nearly all actives have a fitted effect of over 70% in size;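 on potency: enzyme at 25 nM with substrate at 10 µM below its Km of 18.3 µM; potency means the concentration at half of the fitted maximal effect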
# Procedure, shortened: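 Noncovalent NS2B hydrophilic domain/NS3 protease complex (25 nM) in 10 mM Tris-HCl pH 8.0, 0.01% Tween 20 was preincubated 15 min at room temperature with compounds. Then 10 µM AMC substrate (Km 18.3 µM) was added; fluorescence was read over 15 min and fitted to a 4-parameter Hill equation.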
# [8] = Confirmatory screen GU Rhodamine qHTS for Zika virus inhibitors qHTS (AID 1347157); conditions: purified enzyme assay, Rhodamine110 substrate fluorescence, 15 min
# Procedure, shortened: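 A qHTS format was used, with compound concentrations ranging up to 114 microM. Each compound was preincubated with 25 nM NS2B-NS3 protease, and the substrate was then added at 1.5 microM. Curves were fitted with a 4-parameter Hill model.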
# [9] = ZIKV-mCherry secondary qHTS for Zika virus inhibitors (AID 1347158); further: potency means the concentration at half of the fitted maximal effect
# Procedure, shortened: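 Percent infection is the share of Hoechst-identified Vero nuclei with mCherry signal above 450 RFU (3 SD over negative controls). Cells were infected with recombinant ZIKV-mCherry at MOI 1 after compound addition and imaged 48–72 h later.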
# [10] = Confirmatory screen NINDS Rhodamine qHTS for Zika virus inhibitors (AID 1347161); further: potency means the concentration at half of the fitted maximal effect; nearly all actives have a fitted effect of over 60% in size
# Procedure, shortened: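 Percent inhibition, normalized to uninhibited and enzyme-free controls, is fitted to a 4-parameter Hill equation. Fluorescence change comes from a 15-min cleavage of 1.5 microM bis-peptide Rhodamine110 substrate by 25 nM linked NS2B-NS3 at room temperature.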
# [11] = test system: Zika virus NS2B-NS3 protease (linked construct); assay: 384 well plate NINDS Rhodamine confirmatory qHTS for Zika virus inhibitors (AID 1347164);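 further: fluorescence from protease cleavage of Ac-LKRR-rhodamine 110 substrate; potency means the concentration at half of the fitted maximal effect; nearly all actives have a fitted effect of over 65% in size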
# Procedure, shortened: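 Fluorescence at 485/538 nm was measured 25 minutes after adding 10 microM Ac-LKRR-Rd substrate, in the dark at room temperature. The protease (5, 30 or 60 nM final) had been preincubated ~15 minutes with compound; aprotinin as control.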
# [12] = HepG2 cells viability qHTS for Zika virus inhibitors (AID 1347168)
# Procedure, shortened: (§1)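 Luminescent ATP readout (CellTiter Glo) after 30 min at 37 degrees C gives viability; cells in DMEM + 4% FBS were treated 24 to 48 hours with compound, following overnight attachment.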
# [13] = Tertiary RLuc qRT-PCR qHTS assay for Zika virus inhibitors (AID 1347169); further: nearly all actives have a fitted effect of over 55% in size; further: potency means the concentration at half of the fitted maximal effect
# Procedure, shortened: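 Orthogonal cell-based readout: luminescence measured 1-1.5 hrs after adding live-cell Renilla substrate to Vero cells that had been infected with ZIKV-RLuc (MOI 1-2) post-compound, incubated 48-72 hrs at 37 degrees C.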
# [14] = molecular target: Lysine-specific demethylase 5B (Homo sapiens) (UniProt Q9UGL1); assay: Optimization screen for KDM5B Histone Demethylases FDH coupled qHTS against the LOPAC library (AID 1347166)
# Procedure, shortened: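 KDM5BDeltaAP (200nM final) in 50mM HEPES pH 7.5, 0.01% Tween-20 was preincubated with compound for 10 min at room temperature. A substrate mix of 12.5uM H3K4Me3, 25uM a-ketoglutarate, ascorbate, Fe2+, NAD+ and formaldehyde dehydrogenase was then added. NADH fluorescence (340/450 nm) was read initially and after 30 min.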
# [15] = Vero cells viability qHTS for Zika virus inhibitors (AID 1347167)
# Procedure, shortened: as §1
# N-terminal Xaa-Pro-Lys N-methyltransferase 1 (Homo sapiens), sequence (Q9BV86 whole entry, looked up): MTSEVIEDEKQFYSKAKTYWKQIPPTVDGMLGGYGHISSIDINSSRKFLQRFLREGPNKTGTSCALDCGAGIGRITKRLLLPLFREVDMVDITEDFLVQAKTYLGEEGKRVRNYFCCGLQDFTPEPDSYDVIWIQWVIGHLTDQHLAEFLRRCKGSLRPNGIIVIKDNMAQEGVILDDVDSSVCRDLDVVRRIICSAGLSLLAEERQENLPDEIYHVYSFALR
# Lysine-specific demethylase 5B (Homo sapiens), sequence (Q9UGL1 whole entry, looked up): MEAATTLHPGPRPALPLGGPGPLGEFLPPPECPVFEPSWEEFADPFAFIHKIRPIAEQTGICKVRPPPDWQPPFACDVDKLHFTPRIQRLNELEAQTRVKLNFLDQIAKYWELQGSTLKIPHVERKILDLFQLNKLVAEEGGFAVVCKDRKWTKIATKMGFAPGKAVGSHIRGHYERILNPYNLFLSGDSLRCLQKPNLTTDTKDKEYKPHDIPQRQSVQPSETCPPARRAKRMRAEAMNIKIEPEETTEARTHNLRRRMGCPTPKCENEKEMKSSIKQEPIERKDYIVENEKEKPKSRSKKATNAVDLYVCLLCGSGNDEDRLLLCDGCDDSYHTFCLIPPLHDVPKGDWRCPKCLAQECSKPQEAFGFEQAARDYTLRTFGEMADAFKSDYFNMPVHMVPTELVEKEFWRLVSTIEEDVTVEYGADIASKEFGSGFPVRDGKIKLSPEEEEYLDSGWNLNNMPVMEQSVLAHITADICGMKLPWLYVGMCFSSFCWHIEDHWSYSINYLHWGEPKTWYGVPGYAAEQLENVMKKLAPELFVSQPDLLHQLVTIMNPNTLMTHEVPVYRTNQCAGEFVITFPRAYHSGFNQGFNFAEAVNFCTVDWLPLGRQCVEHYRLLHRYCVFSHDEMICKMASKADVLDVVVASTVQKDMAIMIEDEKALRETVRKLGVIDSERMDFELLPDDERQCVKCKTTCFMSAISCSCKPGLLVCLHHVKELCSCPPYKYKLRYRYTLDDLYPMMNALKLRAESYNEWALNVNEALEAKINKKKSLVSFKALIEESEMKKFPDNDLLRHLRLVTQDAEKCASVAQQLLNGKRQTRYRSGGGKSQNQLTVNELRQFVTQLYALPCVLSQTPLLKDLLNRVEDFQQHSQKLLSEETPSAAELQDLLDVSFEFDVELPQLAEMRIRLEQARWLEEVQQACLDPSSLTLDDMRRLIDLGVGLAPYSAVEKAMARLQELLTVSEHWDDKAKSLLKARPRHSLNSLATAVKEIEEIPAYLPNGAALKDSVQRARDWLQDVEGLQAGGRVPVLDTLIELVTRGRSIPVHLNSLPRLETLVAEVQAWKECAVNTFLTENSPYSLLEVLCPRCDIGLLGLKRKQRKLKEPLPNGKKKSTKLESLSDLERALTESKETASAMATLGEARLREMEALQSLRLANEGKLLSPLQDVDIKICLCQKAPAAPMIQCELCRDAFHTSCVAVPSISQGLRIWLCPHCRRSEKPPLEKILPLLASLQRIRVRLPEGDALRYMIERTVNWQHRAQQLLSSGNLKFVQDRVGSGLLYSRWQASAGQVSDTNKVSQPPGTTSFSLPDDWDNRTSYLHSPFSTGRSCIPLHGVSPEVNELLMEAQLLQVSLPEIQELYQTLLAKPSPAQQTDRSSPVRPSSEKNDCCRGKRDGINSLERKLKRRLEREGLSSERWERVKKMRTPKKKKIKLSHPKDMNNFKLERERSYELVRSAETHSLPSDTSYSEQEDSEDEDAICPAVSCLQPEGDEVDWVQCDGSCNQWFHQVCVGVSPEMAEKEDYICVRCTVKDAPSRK
# Furin (Homo sapiens), sequence (P09958 whole entry, looked up): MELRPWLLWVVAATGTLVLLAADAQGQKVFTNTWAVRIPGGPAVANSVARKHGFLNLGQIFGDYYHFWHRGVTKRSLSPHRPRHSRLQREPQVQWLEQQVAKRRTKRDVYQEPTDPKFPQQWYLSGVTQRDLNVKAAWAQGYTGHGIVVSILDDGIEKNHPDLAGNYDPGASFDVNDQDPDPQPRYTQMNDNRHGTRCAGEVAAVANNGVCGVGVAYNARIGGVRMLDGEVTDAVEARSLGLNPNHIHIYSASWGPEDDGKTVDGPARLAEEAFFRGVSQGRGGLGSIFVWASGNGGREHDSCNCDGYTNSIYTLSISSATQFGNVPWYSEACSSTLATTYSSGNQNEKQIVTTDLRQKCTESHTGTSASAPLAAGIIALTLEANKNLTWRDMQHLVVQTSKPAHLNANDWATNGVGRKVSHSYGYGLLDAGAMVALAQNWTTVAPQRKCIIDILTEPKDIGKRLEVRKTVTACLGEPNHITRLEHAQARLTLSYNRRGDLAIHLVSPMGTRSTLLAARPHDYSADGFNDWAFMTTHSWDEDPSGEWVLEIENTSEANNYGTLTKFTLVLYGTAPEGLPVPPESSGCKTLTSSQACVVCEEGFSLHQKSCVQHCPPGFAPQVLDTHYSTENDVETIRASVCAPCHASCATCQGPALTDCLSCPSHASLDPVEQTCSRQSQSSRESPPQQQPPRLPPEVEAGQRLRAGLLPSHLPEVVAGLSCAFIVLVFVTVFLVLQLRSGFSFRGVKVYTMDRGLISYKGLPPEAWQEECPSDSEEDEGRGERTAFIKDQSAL
compound,measurement,setting,value
C[C@]12C=CC(=O)C=C1CC[C@@H]1[C@@H]2[C@@H](O)C[C@@]2(C)[C@H]1CC[C@]2(O)C(=O)CO,Potency,[1],inactive
same,Potency,[2],inactive
C[C@]12C=CC(=O)C=C1[C@@H](F)C[C@@H]1[C@@H]2[C@@H](O)C[C@@]2(C)[C@H]1CC[C@]2(O)C(=O)CO,Potency,[1],inactive
same,Potency,[2],inactive
COc1cc(C=C2CCC/C(=C\c3ccc(O)c(OC)c3)C2=O)ccc1O,Potency,[1],18.7 µM (active)
CCC(C(=O)OCCN(CC)CC)c1ccccc1 (stereo unspecified),Potency,[1],inactive
same,Potency,[2],inactive
COc1cc(NS(C)(=O)=O)ccc1Nc1c2ccccc2nc2ccccc12,Potency,[3],50.1 µM (active)
CC(=O)OCC(=O)[C@@]1(O)[C@H](C)C[C@H]2[C@@H]3CCC4=CC(=O)C=C[C@]4(C)[C@@]3(F)[C@@H](O)C[C@@]21C,Potency,[1],inactive
same,Potency,[2],inactive
same,outcome,[4],inactive
same,outcome,[5],inactive
O=C(Nc1ccc(Oc2ccc(Cl)cc2)c(Cl)c1)c1cc(I)cc(I)c1O,Potency,Furin (Homo sapiens),inactive
same,Potency,[6],13.6 µM (active)
same,Potency,[7],21.5 µM (active)
same,Potency,[2],14.1 µM (active)
same,Potency,[8],6.31 µM (active)
same,Potency,[9],11.2 µM (active)
same,Potency,[10],20 µM (active) and 3.93 µM (active)
same,Potency,[11],20 µM (active)
same,Potency,[12],inactive
same,Potency,[13],26.2 µM (active)
CNCCC=C1c2ccccc2CCc2ccccc21,Potency,[3],inactive
same,outcome,[14],inactive
NC(CS)C(=O)O (stereo unspecified),Potency,[2],inactive
COc1c2occc2c(OC)c2c(=O)cc(C)oc12,Potency,[2],inactive
CCCC1O[C@@H]2C[C@H]3[C@@H]4CCC5=CC(=O)C=C[C@]5(C)[C@H]4[C@@H](O)C[C@]3(C)[C@]2(C(=O)CO)O1 (stereo partly specified),Potency,[3],inactive
same,outcome,[14],inactive
CC/C(=C(/CC)c1ccc(O)cc1)c1ccc(O)cc1,Potency,[2],inactive
NC(=O)c1cc[n+](CC2=C(C(=O)[O-])N3C(=O)[C@@H](NC(=O)Cc4cccs4)[C@H]3SC2)cc1,Potency,[2],inactive
C[C@H]1[C@H](NC(=O)/C(=N/OC(C)(C)C(=O)O)c2csc(N)n2)C(=O)N1S(=O)(=O)O (stereo in doubt),Potency,[2],inactive
O=C(O)c1cc2cc(Cc3cccnc3)ccc2o1,Potency,[3],inactive
same,outcome,[14],inactive
Clc1ccc2c(c1)CCc1cccnc1C2=C1CCNCC1,Potency,[2],inactive
O=S1(=O)c2cccc3cccc(c23)N1CCCN1CCN(c2ccc(F)cc2)CC1,Potency,[2],inactive
CN1C2CCC1CC(OC(=O)c1c[nH]c3ccccc13)C2 (stereo unspecified),Potency,[3],inactive
same,outcome,[14],inactive
CC1(C)CCC(NC(=O)[C@@H](N)CCC(=O)O)CC1,Potency,[3],inactive
same,outcome,[14],inactive
CC[C@H](C)C(=O)O[C@H]1CCC=C2C=C[C@H](C)[C@H](CC[C@@H]3C[C@@H](O)CC(=O)O3)[C@H]21,Potency,[3],inactive
same,outcome,[14],inactive
N[C@@H](Cc1cnc[nH]1)C(=O)O,Potency,[3],inactive
same,outcome,[14],inactive
C[N+]1(CCCCC[N+]2(C)CCCC2)CCCC1,Potency,[3],inactive
same,outcome,[14],inactive
Oc1ccc(Cl)c2cccnc12,Potency,[2],inactive
Nc1ccn([C@@H]2O[C@H](CO)[C@@H](O)C2(F)F)c(=O)n1,Potency,Furin (Homo sapiens),inactive
same,outcome,[4],inactive
same,outcome,[5],inactive
same,Potency,[15],inactive
same,Potency,[12],inactive
same,Potency,[13],0.0302 µM (active)
CC(C)COC(=O)OCN1C(=O)CN(CCN2CC(=O)N(COC(=O)OCC(C)C)C(=O)C2)CC1=O,Potency,[3],inactive
same,outcome,[14],inactive
C[C@@H]1C(=O)NC2=Nc3cccc(Cl)c3CN21,Potency,[3],inactive
same,outcome,[14],inactive
CNCCC(Oc1ccccc1C)c1ccccc1 (stereo unspecified),Potency,[3],inactive
same,outcome,[14],inactive
CC(=O)CC(c1ccc([N+](=O)[O-])cc1)c1c(O)c2ccccc2oc1=O (stereo unspecified),Potency,[2],inactive
Nc1nc2ncc(CNc3ccc(C(=O)N[C@@H](CCC(=O)O)C(=O)O)cc3)nc2c(=O)[nH]1,Potency,Furin (Homo sapiens),21.5 µM (active)
same,Potency,[7],inactive
same,Potency,[10],55.3 µM (active)
same,Potency,[15],inactive
same,Potency,[12],inactive
same,Potency,[13],inactive
CCN(CC)CCNC(=O)COc1ccc(Cl)cc1,Potency,[2],inactive
C[C@H](CCC(=O)O)[C@H]1CC[C@H]2[C@@H]3C(=O)C[C@@H]4CC(=O)CC[C@]4(C)[C@H]3CC(=O)[C@]12C,Potency,[2],inactive
CC(=O)O[C@H]1C[C@@H]2CC[C@@H]3[C@H](CC[C@@]4(C)[C@H]3C[C@H]([N+]3(C)CCCCC3)[C@@H]4OC(C)=O)[C@@]2(C)C[C@@H]1[N+]1(C)CCCCC1,Potency,[3],inactive
same,outcome,[14],inactive
CC(=O)c1ccc2c(c1)N(CCCN1CCC(CCO)CC1)c1ccccc1S2,Potency,[2],inactive
Cc1c(N(C)CS(=O)(=O)O)c(=O)n(-c2ccccc2)n1C,Potency,[2],inactive
CC[N+](CC)(CCNC(=O)C(=O)NCC[N+](CC)(CC)Cc1ccccc1Cl)Cc1ccccc1Cl,Potency,[2],inactive
C1CCc2nnnn2CC1,Potency,[3],inactive
same,outcome,[14],inactive
O=C1CCC(c2ccc(-n3ccnc3)cc2)=NN1,Potency,[3],inactive
same,outcome,[14],inactive
